Assay outcomes deposited in PubChem by Broad Institute.
SIRT5 block: blocks human SIRT5 desuccinylation of peptide | 330,000 tested, 1.1% active | Q9NXA8 | inhibition, % at 15 µM | Purified SirT5, succinyl-peptide AMC, trypsin-coupled fluorescence; in the data active means inhibition above about 15%
Target sequence (Q9NXA8 whole entry, looked up): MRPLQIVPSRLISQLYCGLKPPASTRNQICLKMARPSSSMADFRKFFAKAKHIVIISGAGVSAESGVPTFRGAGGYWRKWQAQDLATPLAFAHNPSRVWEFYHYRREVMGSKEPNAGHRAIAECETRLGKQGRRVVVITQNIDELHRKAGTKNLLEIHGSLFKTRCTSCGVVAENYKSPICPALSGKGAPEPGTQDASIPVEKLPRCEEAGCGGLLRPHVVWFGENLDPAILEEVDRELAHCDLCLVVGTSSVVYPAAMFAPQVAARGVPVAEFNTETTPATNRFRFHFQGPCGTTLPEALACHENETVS
FGF22 binding: shifts melting point of recombinant human FGF22 | activity (Tm shift, normalised), % at 9.99 µM | recombinant FGF22 thermal shift, SYPRO orange fluorescence; percent of sucrose octasulfate shift, DMSO zero | Q9HCT0 | 340,000 tested, 1.5% active | AID 651658;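 active means mean Tm shift, scaled 0 neutral to 100 positive control, at about 1.3% or above, every replicate too, limit read from the data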
ERAP1 HTS inh: inhibitors of human ERAP1 aminopeptidase; Q9NZ08; recombinant ERAP1, Leu-AMC fluorescence, 60 min; inhibition, % at 10.7 µM; 340,000 tested, 0.15% active;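 active means mean replicate inhibition of at least 30%, or all replicates individually reaching that 30% level; inactive means mean below 30% and not every replicate reaching it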;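 further: 0% = neutral control wells and 100% = L-leucinethiol positive control wells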
CASP6 VEID inh: inhibitors of human caspase-6. purified caspase-6, Z-VEID-R110 cleavage fluorescence. inhibition, % at 12.5 µM. 350,000 tested, 0.53% active. AID 686996;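 active means mean inhibition across replicates at least about 35%, with every replicate also reaching that limit, limit read from the data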;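 further: 0% = median of neutral control wells and 100% = no fluorescence left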
Target sequence (P55212 24-179 limits assumed): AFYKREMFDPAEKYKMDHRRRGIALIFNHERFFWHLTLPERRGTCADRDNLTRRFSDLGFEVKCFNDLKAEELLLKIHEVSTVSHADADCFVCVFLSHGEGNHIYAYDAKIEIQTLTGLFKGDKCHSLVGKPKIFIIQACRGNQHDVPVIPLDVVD
Target sequence (P55212 194-293 limits assumed): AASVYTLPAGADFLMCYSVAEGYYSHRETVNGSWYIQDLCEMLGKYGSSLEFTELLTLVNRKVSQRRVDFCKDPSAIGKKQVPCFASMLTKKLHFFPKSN
* hit, by the source's call; x = no result shown. Most compounds without a hit are left out; they make up all but 3.1% or so of the library.

SMILES | SIRT5 block | FGF22 binding | ERAP1 HTS inh | CASP6 VEID inh
Cc1cc(-c2ccccc2)nc(SC(C(=O)O)c2ccccc2)n1 (stereo not given) | 2.1 | 43.3* | 1.6 | -0.9
O=C(NCc1ccncc1)c1nc(-c2ccc(C(F)(F)F)cc2)no1 | 18.7* | 0.0 | 11.2 | 1.7
COc1ccc(-c2cn(CC[C@H]3CC[C@@H](NC(=O)NC(C)C)[C@H](CO)O3)nn2)cc1 | -4.0 | -0.2 | 2.0 | 1.5
COc1ccc(C2C=CC(=O)CC2)c(OC)c1 (stereo not given) | -1.6 | -0.5 | -2.4 | 1.2
C[C@@H]1CN([C@H](C)CO)C(=O)c2cccc(NC(=O)C3CCCCC3)c2O[C@H]1CN(C)C(=O)Nc1ccccc1 | -2.0 | 0.0 | -0.4 | -0.5
CO[C@H]1CC[C@@H]2CCOc3c(C#N)cccc3C(=O)N(C)C[C@H](OC)[C@@H](C)C(=O)N(C)C[C@@H]1O2 | -2.6 | -0.3 | -8.3 | -7.2
CCS(=O)(=O)N1Cc2cc(C(=O)O)nc(-c3cccc(-c4ccc(C#N)cc4)c3)c2[C@H]1CCO | 0.5 | 0.3 | 0.6 | 1.5
c1ccc(CCn2nnc3ccccc32)cc1 | 19.6* | 0.1 | -1.8 | -0.3
C[C@H]1CN([C@@H](C)CO)C(=O)Cc2cc(NC(=O)Nc3cccc4ccccc34)ccc2O[C@H]1CN(C)C(=O)Nc1ccc(F)cc1 | 5.5 | -0.1 | -3.0 | -1.5
O=C(CCS(=O)(=O)Cc1ccccc1F)NCCc1ccc(Cl)cc1 | 16.6* | 0.0 | 3.1 | -4.2
CCCC(=O)N1CC2(CN(C)C2)c2c(n(C)c3cc(OC)ccc23)[C@H]1CO | 1.3 | x | 3.6 | -1.7
CC(C)n1cc(/C=C/c2cc[n+](C)cc2)c2ccccc21 | 7.8 | 0.0 | 23.8 | -24.4
Cc1cccc(C)c1N=Cc1c(C(F)(F)F)[nH][nH]c1=O | 0.1 | 43.0* | -2.6 | 2.2
O=C(N/N=C/C=C/c1ccco1)c1ccccc1Cl | 1.8 | 0.1 | -2.3 | 49.4*
CC1=C/C(=C/N(C)C)C(=O)O1 | 1.7 | 0.1 | 2.0 | 2.7
Cc1cc(C)cc(N(CC(=O)NC(C)C)C(=O)CCC(=O)Nc2ccccn2)c1 | 11.3 | -0.1 | 0.2 | 44.9*
O=C(CC1CC1)N1CC2(C1)[C@@H](c1ccccc1)[C@@H](CO)N2Cc1cccc(F)c1 | 18.8* | 0.0 | -1.1 | -2.3
Cc1ccc(S(=O)(=O)Nc2ccc3c(c2)CC(=O)N([C@@H](C)CO)C[C@H](C)[C@@H](CN(C)Cc2ccc(-c4ccccc4)cc2)O3)cc1 | 18.8* | 0.1 | -1.7 | -1.8
C[C@H](CO)N1C[C@H](C)[C@H](CN(C)C(=O)Cc2cccnc2)Oc2ncc(-c3cncnc3)cc2C1=O | 1.1 | -0.1 | -5.0 | -3.1
C[C@@H]1CCCCO[C@@H](CN(C)Cc2ccncc2)[C@H](C)CN([C@@H](C)CO)C(=O)c2cc(NC(=O)CCCN(C)C)ccc2O1 | 1.3 | -0.2 | 1.6 | 0.5
Cc1c(Cc2ccc3c(c2)OCO3)sc(NC(=O)c2ccccc2)c1C(N)=O | 20.2* | -0.1 | 1.3 | 3.0
CCOC(=O)C1(CC2CC2)CCN(Cc2cn[nH]c2-c2ccccc2)CC1 | -5.4 | 42.8 | -3.8 | 2.6
COc1ccccc1N1CCN(/N=C/c2cc(OC)c(O)c(OC)c2)CC1 | -4.5 | -0.2 | 1.2 | -0.1
CCC(=O)Nc1ccc2c(c1)C(=O)N(C)[C@@H]1CC[C@H](CC(=O)N[C@H](C)c3ccccc3)O[C@@H]1CO2 | 15.5* | -0.1 | 2.4 | -1.0
CCN(c1ccccc1)S(=O)(=O)c1ccc(Cl)c(C(=O)OCC(=O)NC(=O)C(C)C)c1 | 0.0 | 43.3* | -0.6 | 1.0
SMILES | SIRT5 block | FGF22 binding | ERAP1 HTS inh | CASP6 VEID inh
CC(=O)Nc1ccc(Nc2nc(Cl)nc(Nc3ccc(NC(C)=O)cc3)n2)cc1 | -1.3 | 44.0* | 2.0 | -3.8
O=C(O)c1ccc(/C=N/NC(=O)c2ccc(NS(=O)(=O)c3cccs3)cc2)cc1 | 10.4 | 0.2 | -1.0 | 8.1
CCOC(=O)C1CCCN(Cc2c(C(=O)N3CCOCC3)nc3ccccn23)C1 (stereo not given) | 6.4 | -0.2 | -2.7 | -2.7
CCCCCCCCCCCCCCCC[n+]1cccc2ccccc21 | 6.4 | 0.9 | 108.4* | -152.0
Cn1c(=O)c2cc(NC(=S)NCc3ccccc3F)ccc2n1Cc1ccccc1 | 0.9 | 0.1 | -6.3 | 4.8
O=C(C1CCOCC1)N1CC(=O)N2[C@H](CO)[C@@H](c3ccc(-c4cccnc4)cc3)[C@@H]2C1 | -1.6 | x | 7.0 | -1.5
C[C@@H]1CN([C@H](C)CO)C(=O)Cc2cc(NC(=O)C3CCCCC3)ccc2O[C@H]1CN(C)Cc1ccc(C(F)(F)F)cc1 | 3.8 | 0.0 | -0.7 | 2.5
CC(C(=O)Nc1ccc(F)c(F)c1F)N(C)Cc1cccs1 (stereo not given) | 16.3* | -0.1 | 3.0 | 1.1
C[C@H]1CCCCO[C@H](CN(C)CC2CCCCC2)[C@@H](C)CN([C@@H](C)CO)C(=O)c2cc(NS(=O)(=O)c3cccs3)ccc2O1 | -6.8 | 0.4 | -2.4 | 1.1
C[C@@H]1CN([C@@H](C)CO)C(=O)c2cccc(NS(C)(=O)=O)c2O[C@H]1CN(C)Cc1ccncc1 | 4.2 | -0.3 | 0.6 | -1.3
C[C@H]1CN([C@@H](C)CO)C(=O)c2cc(C#CCN(C)C)cnc2O[C@@H]1CN(C)C(=O)c1ccc2c(c1)OCO2 | -3.7 | -0.2 | 2.2 | -1.6
CCN(Cc1ccccc1)S(=O)(=O)c1ccc2c(c1)NC(=O)CC(=O)N2 | -0.6 | 43.5* | -1.9 | x
CCOC(=O)C(C)Oc1cc(Cl)c(C=O)cc1OC (stereo not given) | 15.8* | 0.3 | 4.5 | 0.8
CC(=O)Nc1ccc2c(c1)C(=O)N(C)[C@H]1CC[C@@H](CC(=O)NCc3ccccc3)O[C@H]1CO2 | -2.6 | 0.0 | 2.0 | -0.2
COc1cc(NC(=S)N2CCN(CCO)CC2)c(OC)cc1Cl | 2.0 | x | 1.3 | 0.0
COc1ccc2nc(N(CCN(C)C)C(=O)c3ccc4ncsc4c3)sc2c1 | 0.4 | -0.1 | 6.6 | -11.2
CN(C)c1ccc(/C=N/NC(=O)CCc2c[nH]c3ccccc23)cc1 | -3.4 | 43.9* | 1.7 | -4.5
C[C@@H]1CN([C@@H](C)CO)C(=O)Cc2cc(NS(=O)(=O)c3cn(C)cn3)ccc2O[C@H]1CN(C)Cc1ccc(C(=O)Nc2ccccc2N)cc1 | 6.8 | -0.1 | 0.9 | -1.2
C/C=C/c1ccc(C2[C@H]3CNC[C@@H]2N3S(=O)(=O)c2ccc(C)cc2)cc1 (stereo not given in full) | 1.4 | x | 1.6 | 0.3
CCCC#Cc1ccc2c(c1)[C@@H]1[C@@H](CCN1S(=O)(=O)c1ccccc1OC)[C@@H](CO)N2 | x | x | 1.0 | -1.1
C=CCOc1ccccc1CN1CCC(CO)(CCOc2ccccc2)CC1 | -1.4 | 43.4* | 4.5 | -3.3
COc1ccc(C(=O)NC(C(=O)NCC(=O)Nc2c(C)cccc2C)C(C)C)cc1 (stereo not given) | 0.1 | 43.5* | 5.1 | -1.4
